# Assay outcomes from PubChem BioAssay.
# Only some compounds are listed: those with a hit (about 19% of all), similar ones and a draw of the others.
# IL-1B inflam inh = blocks inflammasome-driven IL-1 beta release | activity change, % at 57.5 µM | THP-1 LPS/ATP IL-1B secretion, AlphaLISA, 16 h; active compounds read low | AID 743279 | 4.7% of 360,000 active; in the data active = activity change below about -50%; inconclusive = mostly about -30% to -49%
#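 Secreted IL-1B measured by AlphaLISA bead assay after 16 h compound exposure of THP-1 cells; compounds (final up to 57.5 uM) added 1 h before LPS (250 ng/mL) and ATP (1.25 mM) stimulation; lower signal means less secretion.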
# HT1080NT lethal = kills 2HG-producing HT-1080-NT fibrosarcoma cells | HT-1080-NT fibrosarcoma viability, CellTiter-Glo ATP luminescence, 48 h | Potency, µM (highest dose often 46.1 µM), hits mostly cytotoxic | 1.6% of 360,000 active;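 note: NT is the 2HG producing partner of a matched IDH1 knockdown line; nearly all actives have a fitted effect of over 55% in size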
#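 A 48-hour cytotoxicity screen used HT-1080-NT cells plated 2 hours before compound delivery. ATP-based CellTiter-Glo luminescence measured viability, normalized to DMSO and no-cell controls.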
# TDP1 cell CPT = DT40-hTDP1 cell growth loss with CPT; chicken DT40 Tdp1-/-;hTDP1 cells + 20 nM CPT, ATP luminescence, 48 h; Potency, µM (series often up to 46.2 µM), hits mostly inhibitors; 12% of 420,000 active; note: nearly all actives have a fitted effect of over 55% in size
#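 Cell growth measured by CellTiter-Glo luminescence after a minimum 48 h, 37 C compound exposure with 20 nM CPT in Tdp1-knockout DT40 cells stably expressing hTDP1, seeded 400/well; qHTS titration format.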
# HT1080 IDH1KD tx = HT-1080 IDH1 knockdown cell toxicity (counter line) | HT-1080 IDH1 knockdown viability, ATP luminescence, 48 h | Potency, µM (highest dose often 46.1 µM), usual class: cytotoxic | 2% of 360,000 active | AID 686971
#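 IDH1KD HT-1080 cells, 750/well, RPMI + 5% FBS; compound pinned after 2 h settling; 48 h, 37 °C; CellTiter-Glo luminescence; % activity normalised to DMSO and no-cell wells; curves fitted, classed by r2 and efficacy.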
# DT40 TDP1 no CPT = qHTS for Inhibitors of human tyrosyl-DNA phosphodiesterase 1 (TDP1): qHTS in cells in absence of CPT | Potency, µM (series often up to 46.2 µM), actives largely listed as inhibitors | AID 686978, 2013 | 15% of 420,000 active | DT40 Tdp1-/- hTDP1 cells, no CPT, ATP luminescence, 48 h; note: nearly all actives have a fitted effect of over 55% in size
#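 Growth kinetics read by CellTiter-Glo luminescence after ≥48 hr at 37 °C. Cells: DT40 Tdp1-/- stably carrying human TDP1, 400 per well, compound exposure in the absence of CPT (DMSO vehicle).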
# Hits are given with their value; 0 = inactive; ? = inconclusive; - = not tested or not shown. Unless noted, calls come from the whole dose curve; as a rule, active = well fitted curve in the direction sought with a large enough effect; inconclusive = small, poorly fitted or top-dose-only effect, or another doubt; inactive = no such curve, though single readings can be large; an effect the other way counts as inactive or inconclusive.
SMILES,IL-1B inflam inh,HT1080NT lethal,TDP1 cell CPT,HT1080 IDH1KD tx,DT40 TDP1 no CPT
COC(=O)[C@@]12C[C@@H](CC(=O)N3CCCCC3)C(=O)N(Cc3cccc4ccccc34)C1=CCC(C)(C)C2,0,?,?,?,?
Cc1cc(C)c2c(ccc3ccccc32)n1,0,0,0,0,0
CCCc1cc(-c2[nH]ncc2-c2ccc(C(=O)OCC)o2)c(O)cc1O,-84,?,?,?,?
C=C1CCC[C@]2(C)C[C@H]3OC(=O)C(CNCCN(C)C)[C@H]3CC12 (some centres undefined),0,?,?,?,?
Cc1ccc(Cl)cc1NC(=O)NCc1cccnc1,0,0,0,0,0
NC1(C(=O)O)CSSC1,-77,?,0,?,7.3µM
CCc1ccc(OC(C)C(=O)N2CCC(c3nc4ccccc4s3)CC2)cc1 (centres undefined),-,-,18µM,-,16µM
Brc1cccc(-c2nnc(-c3ccccc3)o2)c1,0,0,0,0,0
Cc1cc2c(cc1S(=O)(=O)Nc1ccc(OC(F)(F)F)cc1)OCC(=O)N2,0,?,?,0,?
O=[N+]([O-])c1ccc(Cc2ccccn2)c([N+](=O)[O-])c1,0,0,?,0,0
Cc1ccccc1-c1nccc(NCCN2CCOCC2)n1,-,-,0,-,0
CC1(C)Cc2c(C#N)c(SCC(=O)c3ccccc3)nc(N3CCOCC3)c2CS1,0,0,?,0,16.4µM
COC(=O)CSc1nccc(C)n1,0,0,0,0,0
Nc1ccccc1/C=C/c1ccnc2ccccc12,-,-,5µM,-,3.2µM
CC(Nc1cc(=O)n(C)c(=O)[nH]1)c1ccccc1 (centres undefined),0,0,?,0,0
Cc1ccsc1/C=C1\SC(N)=NC1=O,0,0,0,0,0
O=C(/C=C/c1ccco1)NC(=S)Nc1cccc(-c2nc3ccccc3s2)c1,0,23µM,4.6µM,21µM,5.8µM
COc1cccc(NC(=S)N2CCN(c3ccccn3)CC2)c1,0,0,?,0,?
CCc1ccc(-n2c(SCc3nc(-c4cc(OC)ccc4OC)no3)nnc2-c2ccccc2)cc1,-,-,18µM,-,21µM
O=C(O)c1cccnc1SC1CC(=O)N(c2ccc(OC(F)F)cc2)C1=O (centres undefined),0,0,?,0,14.6µM
O=C(CCN1C(=O)c2ccccc2Sc2ncccc21)Nc1ccc(F)cc1,-,-,16.4µM,-,?
CCc1c(C)nc2nncn2c1NCc1ccc(Cl)cc1,-,-,8.2µM,-,4.61µM
CCc1ccc(NC(=O)CSc2nc(NS(=O)(=O)c3ccccc3)cc(=O)[nH]2)cc1,-55.4,?,25.9µM,?,16.4µM
CN1CCN(c2ncc3nc(-c4ccccc4)c(=O)n(Cc4cccs4)c3n2)CC1,-,-,?,-,16µM
Cc1ccc(C)c(N2CCN(C(=O)c3cc4cc5ccc(C)cc5nc4o3)CC2)c1,-,-,0,-,?
SMILES,IL-1B inflam inh,HT1080NT lethal,TDP1 cell CPT,HT1080 IDH1KD tx,DT40 TDP1 no CPT
O=c1oc2ccc3ccccc3c2cc1-c1nnc(Nc2ccc(Cl)cc2Cl)s1,-,-,0,-,0
OCCN1CCN(CCCN2c3ccccc3Sc3ccc(Cl)cc32)CC1,0,?,23µM,?,29µM
O=C(CN(C(=O)c1cccc([N+](=O)[O-])c1)C1CCCCC1)Nc1ccc(Cl)c([N+](=O)[O-])c1,0,0,?,?,16.4µM
Cc1nc(C/C(=N\Nc2ccccc2)c2ccc(O)cc2O)cs1,0,?,?,0,?
N#CC1=C(N)Oc2cc(N)ccc2C1c1cccnc1 (centres undefined),0,0,?,0,16.4µM
COc1ccc(Nc2nc3ccccc3c(=O)[nH]2)cc1,0,0,?,0,?
O=C(NC(=S)Nc1cccc(NC(=S)NC(=O)c2ccco2)n1)c1ccco1,0,?,0,?,5.17µM
COc1ccc(/C=C/C(=O)OCC(=O)Nc2ccc(N3CCOCC3)cc2)cc1OC,0,0,0,0,0
O=C(COC(=O)c1ccc(Br)cc1)Nc1ccccc1Br,0,0,0,0,0
COc1cc2nc(SCc3ccc(Cl)cc3)n3nc(CCn4nc(C)cc4C)nc3c2cc1OC,-,-,0,-,0
CCCc1nc(N2CCN(S(=O)(=O)c3ccc(Cl)cc3)CC2)c2c(C)c(C)sc2n1,0,0,?,0,?
Cc1c(C(=O)Nc2ccccc2F)sc2ncn(CC(=O)N3CCOCC3)c(=O)c12,0,0,0,0,0
Cc1cc(/C=N/Nc2ccc([N+](=O)[O-])cn2)c(C)n1-c1ccc(C(=O)O)cc1,0,0,0,0,0
CC1CC(C)CN(CCCSc2ccccc2)C1 (centres undefined),0,0,0,0,0
Cn1c(SCC(=O)N2CCCc3ccccc32)nc2cccnc21,0,0,?,0,?
Cc1nc2ccc(S(=O)(=O)Nc3ccc(-c4nc5cccnc5s4)cc3)cc2s1,0,0,0,0,0
CC(C)c1ccc(CNCc2ccccc2)cc1,-51,0,0,0,0
COc1ccc(S(=O)(=O)N(CCc2ccccc2)CC(=O)Nc2cc(C)ccc2C)cc1,-,-,18µM,-,21µM
O=C(c1ccc(-c2ccc([N+](=O)[O-])cc2)o1)N1CCCC(C(F)(F)F)C1 (centres undefined),-53,0,?,0,?
COc1ccc(C(=O)N2CCN(c3nc4cc(C)cc(C)c4cc3C#N)CC2)cc1,0,0,?,0,18µM
CC(C)OCCCNC(=O)C(NC(=O)c1ccc(Cl)cc1)C(C)C (centres undefined),0,0,0,0,0
Cc1ccccc1CN1CCCN(CC(=O)Nc2ccc3c(c2)OCCO3)S1(=O)=O,-,-,0,-,0
c1ccc2c(Nc3ccc4c(c3)OCCO4)c3c(nc2c1)CCC3,0,0,23.1µM,0,14.6µM
COc1cc(NC2c3ccccc3C(=O)N2Cc2ccccc2Cl)cc(OC)c1OC (centres undefined),0,0,0,0,0
COc1ccccc1NS(=O)(=O)c1cc(NC(=O)c2[nH]c(C)c(C(C)=O)c2C)ccc1N1CCOCC1,0,0,7.3µM,0,2.9µM
CCOc1cc(Br)cc(/C=N/NC(=O)c2cccnc2)c1O,0,?,0.46µM,?,0.37µM
Cn1nc(-c2ccc(Cl)cc2)c2cc(C(=O)N3CCOCC3)sc21,0,0,?,0,21µM
